Screening data from PubChem.
ELG1 repair inh: qHTS screen for small molecules that inhibit ELG1-dependent DNA repair in human embryonic kidney (HEK293T) cells expressing luciferase-tagged ELG1. HEK293T ELG1-luciferase reporter, luminescence, 16 h; DNA damage induced by 5-fluorouridine. Potency, µM (titrated, usually from 46.1 µM), for the others: at the top dose activity change, negative = inhibition, usual class: inhibitors. actives 2.3% (n = 330,000). AID 504467, 2011; also: % is scaled to controls: 0 for no effect and ±100 for the full control effect; nearly all actives have a fitted effect of over 55% in size
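Reporter activity after DNA damage by 5-fluorouridine is monitored. Compound-treated cells incubate 16 hr at 37 °C, then ONE-Glo is added for 30 min before luminescence reading.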
FLuc modulator: qHTS profiling assay for firefly luciferase inhibitor/activator using purifed enzyme and Km concentrations of substrates (counterscreen for miR-21 project) | purified FLuc, Km substrates, luminescence inhibition | actives 6.9% (n = 360,000) | Potency, µM (highest dose often 57.5 µM), inactives show top-dose activity change, negative = inhibition, usual class: inhibitors | AID 588342, 2011;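 also: plate controls were vehicle for no effect and reference inhibitor for full effect; nearly all actives have a fitted effect of over 55% in size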
Target sequence (P08659 whole entry, looked up): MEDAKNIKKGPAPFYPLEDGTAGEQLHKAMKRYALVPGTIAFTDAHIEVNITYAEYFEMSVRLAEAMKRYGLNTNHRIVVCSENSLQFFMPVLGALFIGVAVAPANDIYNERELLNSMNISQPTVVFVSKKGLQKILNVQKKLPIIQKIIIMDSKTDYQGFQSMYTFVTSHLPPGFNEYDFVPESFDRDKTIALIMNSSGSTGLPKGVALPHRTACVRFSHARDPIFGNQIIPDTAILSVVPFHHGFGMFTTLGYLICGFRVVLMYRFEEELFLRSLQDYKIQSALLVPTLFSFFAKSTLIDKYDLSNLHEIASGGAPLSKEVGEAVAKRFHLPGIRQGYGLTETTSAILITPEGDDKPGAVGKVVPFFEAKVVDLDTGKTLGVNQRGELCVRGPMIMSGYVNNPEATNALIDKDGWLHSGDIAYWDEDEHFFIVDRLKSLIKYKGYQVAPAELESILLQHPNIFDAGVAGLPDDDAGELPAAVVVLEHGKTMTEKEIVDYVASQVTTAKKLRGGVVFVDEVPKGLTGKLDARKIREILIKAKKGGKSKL
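Purified P. pyralis luciferase, 10 nM final, with Km-level 10 uM D-luciferin and 10 uM ATP in 50 mM Tris acetate pH 7.5, 10 mM Mg acetate, 0.01% Tween-20, 0.05% BSA; 6-point qHTS titration about 60 µM downward; luminescence read.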
SMN2 splice up: qHTS Assay for Enhancers of SMN2 Splice Variant Expression; HEK293 SMN2-luciferase splicing reporter, luminescence, 30-36 h; Potency, µM (titrated, usually from 46.1 µM), for inactives: top-dose activity change, positive = activation, most hits filed as activators; actives 2.8% (n = 210,000); also: % of control where 0% means no effect; nearly all actives have a fitted effect of over 55% in size
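qHTS luciferase splicing reporter: luminescence rises when SMN2 exon 7 is included in transfected HEK293 cells. Compound exposure lasted 30-36 h at 37C, with 4.5 mM final sodium butyrate as control, followed by a ONE-Glo read.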
NPC1 prom act: qHTS Assay for NPC1 Promoter Activators; Huh7 NPC1 promoter luciferase reporter, 24 h; Potency, µM (doses to about 9.22 µM), without a hit: at the highest dose activation, actives largely listed as activators; actives 2.4% (n = 320,000); AID 485313, 2010; also: % of control where 0% means no effect; nearly all actives have a fitted effect of over 60% in size
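In 1536-well qHTS, Huh7 cells harboring an NPC1 promoter–luciferase construct received compound for 24 h; activation was quantified by luminescence following luciferase reagent addition.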
Rab9 prom act: qHTS Assay for Rab9 Promoter Activators | Huh7 Rab9 promoter-luciferase reporter, luminescence, 24 h | Potency, µM (top dose mostly 9.22 µM), without a hit: at the highest dose activation, negative = inhibition, actives largely listed as activators | actives 2.8% (n = 320,000); also: % of control where 0% means no effect; nearly all actives have a fitted effect of over 60% in size
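Luminescence read-out: Huh7 cells stably expressing Rab9-luciferase, treated 24 h with compound at 37 °C, then lysed with luciferase reagent for 10 min at ambient before reading.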
ELG1 genotoxic: qHTS screen for small molecules that induce genotoxicity in human embryonic kidney (HEK293T) cells expressing luciferase-tagged ELG1; Potency, µM (highest dose often 46 µM), without a hit: top-dose activity change, positive = activation, actives largely listed as activators; HEK293T ELG1-luciferase reporter, luminescence, 16 h; actives 1.3% (n = 330,000); also: % of control where 0% means no effect; nearly all actives have a fitted effect of over 60% in size
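HEK293T cells expressing luciferase-tagged ELG1 were treated with compound or DMSO for 16 hr at 37°C. Luciferase activity was then read after 30 min with ONE-Glo at room temperature; rising signal flags genetic stress.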
Numbers without * were called inactive; ? = inconclusive; · = not tested or not shown. An excerpt weighted towards active compounds, which were near 9.3% of everything screened. Calls follow the shape of the dose curve; as a rule, active = well fitted curve in the direction sought with a large enough effect; inconclusive = small, poorly fitted or top-dose-only effect, or another doubt; inactive = no such curve, though single readings can be large; an effect the other way counts as inactive or inconclusive. Potency is read from the fitted curve at half-maximal effect.

SMILES	ELG1 repair inh	FLuc modulator	SMN2 splice up	NPC1 prom act	Rab9 prom act	ELG1 genotoxic
Cc1cc(NCc2ccccc2)n2ncc(-c3ccccc3)c2n1	?	2.4µM*	·	1.6µM*	0.89µM*	4.1µM*
Cc1ccc(/C=N/Nc2cc(C)nc(NCc3ccccc3)n2)cc1	-29%	11µM*	·	-2%	-6%	-5%
COc1cc(/C=N/NC(=O)Cc2csc(N3CCOCC3)n2)cc(OC)c1O	-4%	15µM*	6%	0%	0%	0%
O=[N+]([O-])c1ccc(Cl)c(/C=N/N2CCN(Cc3ccc(Cl)cc3)CC2)c1	-2%	-1%	-18%	-1%	-1%	0%
NC(=O)CC(NC(=O)Cc1ccc(Cl)cc1)c1ccc(N2CCC(Cc3ccccc3)CC2)c([N+](=O)[O-])c1 (centres undefined)	-16%	1%	·	-2%	-3%	1%
Cc1cc(N/N=C/c2ccc(O)cc2O)nc(N2CCOCC2)n1	?	7.6µM*	·	-3%	-4%	4%
Clc1ccc(-c2ccc(CN3CCCCC3)o2)cc1	?	?	·	1%	19%	5%
Nc1c(-c2ccc(Cl)cc2)cnc2ncnn12	1%	1%	-10%	3%	5%	2%
CC1Cc2cc(-c3csc(NC(=O)Cc4cccs4)n3)ccc2N1S(C)(=O)=O (centres undefined)	4.6µM*	-1%	-114%	-26%	-29%	?
Nc1c(-c2ccccc2)cnn1-c1cccc(C(F)(F)F)c1	?	17µM*	3.5µM*	?	3.2µM*	14%
CSc1ccccc1OCc1cc(C(=O)N(C)Cc2ccc(C)o2)no1	?	17µM*	·	?	4µM*	?
Cc1nc2oc(C(=O)c3ccc(Br)cc3)c(N)c2c2c1COC(C)(C)C2	10%	-4%	·	0%	6%	1%
Cc1cccc(C(=O)N/N=C/c2ccoc2)c1	?	?	·	1%	23%	13%
CCOc1ccc2nc(N3CCCC(C(=O)NCCc4ccc(OC)cc4OC)C3)sc2c1 (centres undefined)	·	?	14µM*	·	·	·
CCOc1ccc(Nc2ncnc3ccc([N+](=O)[O-])cc23)cc1	9.2µM*	1%	-23%	15%	-6%	-10%
Cc1cc(C)c(S(=O)(=O)c2ccccc2)c(OC(=O)c2c(F)cccc2F)n1	0%	-2%	-13%	-6%	0%	-2%
O=C(CSc1ccccn1)Nc1ccc2c(c1)OCCO2	?	8.5µM*	·	4µM*	2.5µM*	?
CC(C)CCNc1ncnc2c1cnn2-c1cccc(Cl)c1	·	17µM*	·	·	·	·
CC1CC(=O)c2cnc(Nc3ccccc3)nc2C1 (centres undefined)	?	9.5µM*	11µM*	3.2µM*	3.5µM*	5.8µM*
CCN(CC(=O)Nc1ccc(NC(C)=O)cc1)C(=O)/C=C/c1cn(-c2ccccc2)nc1-c1cccs1	?	17µM*	·	-1%	?	-21%
Cc1ccc(OCCCC(=O)Nc2cc(Cl)ccc2-n2cncn2)cc1	-16%	-2%	·	-1%	-3%	-29%
NS(=O)(=O)c1ccc2nc(NC(=O)c3ccc4c(c3)OCCO4)sc2c1	6%	-7%	·	-5%	3%	3%
COc1ccc(-n2c(C)cc(C(=O)Cn3nnc4ccccc4c3=O)c2C)cc1	6%	12µM*	-3%	23%	?	-2%
O=C(c1cccs1)N1CCn2c1nc1ccccc12	?	?	13µM*	2.8µM*	4µM*	?
CSCc1nc2scc(-c3ccccc3)c2c(=O)[nH]1	-9%	4%	-4%	-1%	0%	3%
SMILES	ELG1 repair inh	FLuc modulator	SMN2 splice up	NPC1 prom act	Rab9 prom act	ELG1 genotoxic
COc1ccc(-c2[nH]n(-c3ccc([N+](=O)[O-])cc3)c(=O)c2C=NCCN2CCNCC2)cc1	?	0.95µM*	·	0.71µM*	0.45µM*	?
CCOC(=O)c1ccccc1NC(=O)C1CCN(c2ncnc3sc(C)c(C)c23)CC1	?	0%	·	-6%	-6%	?
CNS(=O)(=O)c1ccc(NC(=O)c2ccc(Cl)cc2Cl)cc1	-3%	-13%	-9%	-4%	3%	0%
Cn1nnnc1SCC(=O)Nc1nc2c(s1)CCCC2	?	12µM*	·	?	3.2µM*	8.2µM*
CCCNC(=O)c1cc(-c2ccc(Br)cc2)on1	?	?	?	2.2µM*	2.2µM*	?
O=C(N/C(=C/c1ccccc1)C(=O)N1CCCCC1)c1ccccc1	?	7.6µM*	·	3.5µM*	2.8µM*	18µM*
CCC1=Nc2ccccc2-c2nnc(SC)nc2O1	-8%	-2%	2µM*	-5%	3%	-8%
Nc1ncn([C@H]2C[C@H](O)[C@@H](CO)O2)c(=O)n1	13%	-2%	·	-3%	-3%	?
COc1cc(NC(=O)c2csc3c2CCCC3)ncn1	?	3.4µM*	13µM*	3.5µM*	3.5µM*	4.1µM*
CCOC(=O)CNC(=S)N(CCCN1CCCCC1)Cc1cccs1	?	0%	-2%	-4%	-8%	1%
COCCCn1c(-c2ccc(Cl)cc2)n[nH]c1=S	-11%	-1%	-3%	-2%	-4%	0%
COc1ccccc1NC(=O)c1ccc2nsnc2c1	?	15µM*	·	?	4µM*	?
COc1ccc(NC(=O)c2ccc3nc(C)sc3c2)cc1	?	?	·	1µM*	1µM*	?
O=C(CSc1ccc2ccccc2n1)NCc1ccc2c(c1)OCO2	-5%	?	-21%	-5%	-7%	0%
CCn1c(=O)n(CC(=O)NCc2ccccc2OC)c(=O)c2ccccc21	-1%	7%	-2%	0%	2%	-1%
CCC(CC)c1nnc(NC(=O)C2COc3ccccc3O2)s1 (centres undefined)	?	7.6µM*	?	1.6µM*	1.3µM*	?
N#Cc1ccc(C(=O)NC2=NCCS2)cc1	?	?	·	?	?	16%
